Source: PubChem (National Center for Advancing Translational Sciences (NCATS))
FMDV Renilla: FMDV antiviral activity by Renilla signal. FMDV replicon cells, Renilla luciferase signal. Potency, µM (titrated, usually from 57.5 µM), for the others: at the top dose activity change, negative = inhibition, most hits filed as inhibitors. actives 0.32% (n = 120,000). AID 1745857; further: nearly all actives have a fitted effect of over 55% in size
FMDV antiviral: FMDV antiviral activity by firefly signal; actives 0.23% (n = 120,000); FMDV antiviral cell assay, firefly luciferase signal; Potency, µM (titrated, usually from 57.5 µM), inactives show at the top dose activity change, negative = inhibition, actives largely listed as inhibitors; further: nearly all actives have a fitted effect of over 60% in size
Starred values were filed as active, the others as inactive; ? = inconclusive; ! = repeats disagree; [ ] = remark or other dose. Rows were chosen to be rich in hits. Some 0.45% of all compounds tested hit in one or more screens of this group. The call rests on the fitted dose curve. On the % scale 0 is the no-effect control and ±100 the full control effect; potency means the concentration at half of the fitted maximal effect.

SMILES	FMDV Renilla	FMDV antiviral
CCN1CCN(CCOc2ccc3c(=O)c(-c4ccc(Cl)cc4)coc3c2)CC1	17.8µM*	-8.8%
CCN(CC)c1nc2ncn(CC(=O)Nc3cc(C)cc(C)c3)c(=O)c2s1	0.3%	13.1%
CC1(C)N=C(c2ccc(Br)cc2)C(=S)N1	9.4%	69.3%
CCCNC(=O)CCc1c(C)n(CC)c2cc(-c3ccccc3OC)nn2c1=O	41.6%	0.0%
CC1CCc2sc(C(=O)OCC(=O)c3ccc4c(c3)OCCO4)cc2C1 (stereo not given)	-5.2%	25.5%
O=C1CSc2ccc(C(=O)Nc3ccccc3)cc2N1	5.3%	170.8%
COC(=O)c1ccc(CO/N=C/c2ccc(OCc3ccc(Cl)cc3)c(OC)c2)cc1	3.9%	252.2%
CC1=C(C(=O)Nc2ccccc2)C(c2ccc(C(C)(C)C)cc2)NC(=S)N1 (stereo not given)	-8.4%	-15.4%
CC1OC(OC2CCC3(C=O)[C@H]4CCC5(C)C(C6=CC(=O)OC6)CCC5(O)[C@@H]4CCC3(O)C2)CC2OC(C)(C)OC12 (stereo not given in full)	1.26µM*	1µM*
COC(=O)c1cccc(NC(=O)NCC2CCN(CCc3ccc(F)cc3)CC2)c1	-14.5%	-6.4%
COc1ccccc1CNC(=O)Cn1c(=O)oc2cc(S(=O)(=O)N3CCC(C)CC3)ccc21	?	28.2µM*
Cc1ccccc1OCC(O)Cn1c(=N)n(CCN2CCCCC2)c2ccccc21 (stereo not given)	-3.9%	-7.0%
COc1ccc(-c2nnc(SCc3cc(=O)c4cc(C)cc(C)c4[nH]3)n2C)cc1	3.98µM*	?
O=C(O)c1cccc(NC(=S)N/N=C/c2ccc([N+](=O)[O-])cc2)c1	7.0%	2µM*
CC(C)=CCNc1ncnc2c1ncn2[C@@H]1O[C@H](CO)[C@@H](O)[C@H]1O	9.1%	5.6%[11.5 µM]
CS(=O)(=O)N1CCc2cc(C(=O)c3cc4cc(Br)ccc4o3)ccc21	1.7%	20µM*
Cc1cccc(NC(=S)NCC2(C)CCCC3(C)c4ccc(C(C)C)cc4CCC23)c1 (stereo not given)	11.0%	-2.1%
COc1ccccc1CNC(=O)Cn1c(=O)ccc2cc(S(=O)(=O)N3CCC(C)CC3)ccc21	55.7%	9.9%
Cn1c(=O)c2c(nc(NCCc3ccccc3)n2Cc2cccc(Br)c2)n(C)c1=O	-11.7%	40.5%
Cc1cccc(Cn2c(NCCO)nc3c2c(=O)n(C)c(=O)n3C)c1	11.2µM*	?
Cc1c(O)ccc2c(CN3CCN(Cc4cccc(C(F)(F)F)c4)CC3)cc(=O)oc12	-38.4%	-44.6%
Cc1cc(C(=O)OCC(=O)c2ccc3ccccc3c2)c2ccccc2n1	-10.3%	0.9%
Cc1cccc(-c2nnc(SCCC(=O)O)o2)c1	-8.9%	1µM*
Cc1ccccc1NC(=O)c1sc2nc3c(cc2c1N)CN(Cc1ccccc1)CC3	?	3.8%
CC(=O)c1ccc(OCc2ccc(C(N)=O)cc2)cc1	1.3%	144.9%
SMILES	FMDV Renilla	FMDV antiviral
COc1ccc(-c2csc3ncnc(N4CCN(Cc5ccccc5)CC4)c23)cc1	-6.9%	14.8%
COCCOc1ccc(/C=C/C(=O)c2ccc(C#N)cc2)cc1OC	13.4%	10.5%
Cc1ccccc1COc1ccc2c(C)cc(=O)oc2c1	-5.6%	113.8%
CCOC(=O)c1ccc(OCC(O)CNCCCn2nc(C)cc2C)cc1 (stereo not given)	-9.0%	18.0%
O=C(NCc1cccs1)c1nn(-c2ccccc2Cl)nc1CO	21.3%	?
CCS(=O)(=O)c1ncc(Cl)c(C(=O)Nc2c(C(=O)Nc3cccc(C)c3)oc3ccccc23)n1	10.1%	41.8%
Cc1ccc(-c2cc(C(=O)O)c3cccc(Cl)c3n2)s1	-9.6%	0.0%
CCOC(=O)c1ccc(Oc2c(C(F)(F)F)oc3cc(O)ccc3c2=O)cc1	25.1µM*	?
Cc1cccc(Oc2ccc(NC(=O)c3ccc4c(c3)NC(=O)CS4)cc2)c1	22.4µM*	?
CCn1c(C)c(C(=O)NCc2ccccc2)c2cc(OC)ccc21	39.7%	16.7%
Nc1nccnc1C(=O)NCc1ccnc(OCc2ccccc2)c1	10µM*	22.4µM*
OC(COc1ccc(Oc2ccccc2)cc1)CN1CCN(c2ncccn2)CC1 (stereo not given)	-9.9%	-8.4%
CN=C(NC)NCc1ccc(C(=O)OC)cc1	4.6%	-9.1%
O=C(Nc1ccccc1Br)C1=C(c2ccccc2)S(=O)(=O)CCO1	?	-29.6%
O=C(NCc1ccncc1)c1ccc(C2CCCCC2)cc1	3.55µM*	?
O=C(CCC(=O)c1cccs1)Nc1cccc(N2CCCC2=O)c1	0.0%	24.7%
CCOc1ccc(C(=O)Nc2ccc3c(c2)N(C(C)=O)CCC3)cc1OCC	3.7%	?
COc1cc(C(=O)Nc2ccccc2-c2nc(-c3ccccc3)no2)cc(OC)c1OC	-3.1%	2.8%
CCc1ccccc1NC(=O)c1ccc(Cn2nc(N3CCN(c4ccccc4)CC3)ccc2=O)o1	31.6µM*	?
O=C(Nc1cccnc1)C1=C(c2ccccc2)S(=O)(=O)CCO1	25.1µM*	?
CN1CCN(c2oc(-c3cccc(Cl)c3)nc2C#N)CC1	10.9%	0.0%
COc1ccc(S(=O)(=O)NCCc2nnc3ccc(SCc4ccccc4Cl)nn23)cc1	0.9%	?
COC(=O)c1ccc(CO/N=C/c2ccc(Cl)cc2Cl)cc1	8.8%	7.94µM*
O=C(Nc1nc(-c2ccc(Cl)cc2)cs1)c1ccc(CN2CCOCC2)cc1	?	14.1µM*
O=C1CC(c2ccccc2O)Cc2nc(N3CCN(c4cccc(C(F)(F)F)c4)CC3)ncc21 (stereo not given)	3.98µM*	8.91µM*
SMILES	FMDV Renilla	FMDV antiviral
O=[N+]([O-])c1ccccc1/C=N/Nc1ccc(S(=O)(=O)Nc2cccc(Cl)c2)cc1[N+](=O)[O-]	-77.1%	11.2µM*
S=C(NCCc1ccc(Cl)cc1Cl)NC1CCCCC1	0.0%	-23.3%
COc1cc(C(=O)Nc2ccccc2-c2nc(-c3ccc(C)cc3)no2)cc(OC)c1OC	35.5µM*	-15.2%
Cc1ccccc1CN1C(=O)C(O)(CC(=O)c2ccc(F)cc2)c2cc(Cl)ccc21 (stereo not given)	-3.9%	?
Cc1cccc(CN2CCN(C(=O)c3n[nH]c(=O)c4ccccc34)CC2)c1	?	14.1µM*
Cc1ccc([N+](=O)[O-])cc1NC(=O)Cn1cnc2c1c(=O)n(C)c(=O)n2C	-1.5%	5.4%
CCOC(=O)COc1ccc2c(=O)c(Oc3ccc(C(=O)OC)cc3)c(C(F)(F)F)oc2c1	-2.8%	3.7%
CC1OC(OC2CCC3(C=O)[C@H]4CCC5(C)C(C6=CC(=O)OC6)CCC5(O)[C@@H]4CCC3(O)C2)C(O)C(O)C1O (stereo not given in full)	-74.6%	-78.5%
Cc1ccc(COC(=O)c2ccc(Cl)c(S(=O)(=O)N3CCOCC3)c2)cc1	-6.3%	-5.3%
COc1ccccc1NC(=O)CSc1ccc(-c2sc(C)nc2C)nn1	20.1%	4.6%
CCOc1ccccc1NC(=O)Cn1nc(N2CCN(c3ccccc3)CC2)ccc1=O	17.8%	-10.6%
O=C(Nc1cccc(C(F)(F)F)c1)C(=Cc1cccc(Oc2ccccc2)c1)C(=O)Nc1cccc(C(F)(F)F)c1	3.98µM*	4.47µM*
COc1ccc(NC(=O)c2ccc(Cl)cc2)c2cccnc12	-12.0%	42.5%
CC(Nc1ccc([N+](=O)[O-])c2cnccc12)c1ccc(F)cc1 (stereo not given)	25.1µM*	?
O=[N+]([O-])c1ccccc1/C=N/Nc1ccc(S(=O)(=O)Nc2ccc(Cl)cc2)cc1[N+](=O)[O-]	181.0%	-11.2%
COc1ccc(NC(=O)CSc2nnc(-c3ccncc3)n2-n2cccc2)cc1	-10.5%	-4.9%
CN(C)c1ccc(Nc2cccc3nccnc23)cc1	1.1%	8.0%
CC(=O)Nc1ccc(S(=O)(=O)N2CCC(Oc3ccc(-n4cnnn4)cc3)CC2)cc1	13.4%	-3.2%
Cc1cc(C)cc(Nc2cc(C)nc3nncn23)c1	33.2%	36.2%
O=C(NCC(c1ccccc1)c1ccccc1)c1nn(-c2ccccc2Cl)nc1CO	28.2µM*!	?
Oc1ccc(-c2nc(-c3ccccc3)cs2)cc1	6.3%	188.8%
